Assay results from PubChem BioAssay AID893 (National Center for Advancing Translational Sciences (NCATS), 2007).
“And” between values parts separate entries of the source, which are not always exact repeats. Equal entries are not always repeated. The whole screen tested about 75,000 compounds, of which about 5,700 (7.6%) were called active. Entries that show only a call come without a potency. About 7% were inconclusive and are not listed. This is one part of a sample in which actives are shown more often than they occur. Unmarked numbers belong to inactive results. The call rests on the fitted dose curve; in most records, active means well fitted inhibition curve with a large enough effect; inconclusive means small, poorly fitted or top-dose-only effect; inactive means no such curve, though single readings can be large or run the other way.

molecular target: 3-hydroxyacyl-CoA dehydrogenase type-2 (Homo sapiens) (UniProt Q99714); assay: qHTS Assay for Inhibitors of HSD17B4, hydroxysteroid (17-beta) dehydrogenase 4; conditions: recombinant HSD17B10, NADH fluorescence kinetic; series mostly up to 57.1 µM; further: nearly all actives have a fitted effect of over 70% in size
Excerpt: Assay Overview: NIH Molecular Libraries Screening Centers Network [MLSCN] NIH Chemical Genomics Center [NCGC] Structural Genomics Consortium [SGC] Grant number: None HADH2: Hydroxyacyl-Coenzyme A dehydrogenase, type II, was supplied by researchers at the Structural Genomics Consortium, Oxford University lab (PI Udo Oppermann). The mitochondrial enzyme 17-hydroxysteroid dehydrogenase type 10 (HSD17-10) previously classified as type II hydroxyacyl-CoA dehydrogenase (HADH2) catalyzes the NAD+ dependent oxidation of a variety of substrates including acyl-CoAs, androgens and neurosteroids as well as bile acids(Shafqat N, Marschall HU, Filling C, et al. Biochemical Journal. 2003;376(Pt 1):49-60). […] The enzyme was produced by E.coli fermentation as His-tagged recombinant for the purpose of X-ray structure determination, and had been mass-spectrometry characterized. Inhibition of HADH2 activity was screened by utilizing beta-hydroxybutyryl coenzyme A as an electron donor and NAD+ as an electron acceptor/cofactor. An increase in the fluorescence intensity due to conversion of NAD+ to NADH was used to measure the enzyme activity.
Assay Protocol: Buffer: 100 mM Tris-HCl pH 9.0, containing 0.01 % Tween-20. Reagents/Controls: Buffer in columns 3 and 4 as negative control (no enzyme). Substrate/cofactor solution: 1 mM NAD+ and 90 uM beta-hydroxybutyryl coenzyme A (Sigma-Aldrich, St. Louis, MO) final concentrations dispensed throughout the plate. Enzyme: 20 nM HADH2 final concentration in columns 1, 2, 5-48. Column 1 is neutral (100% activity). Column 2 contained titration of apomorphine (Sigma-Aldrich, A 4393, PubChem CID 2215, top concentration 500 uM, then 1:2 dilution in duplicate) Assay Steps: Three uL of enzyme were dispensed to 1536-well Greiner black solid bottom plates. Compounds and controls (23 nL) were transferred via Kalypsys PinTool. The plates were incubated for 15 min at room temperature, and then 1 uL of substrate/cofactor solution was added to start the reaction. The plates were immediately transferred to and read every 30 seconds for 4 min on ViewLux High-throughput CCD imager (Perkin-Elmer) using 360 nm excitation and 450 nm emission fluorescence protocol. The fluorescence intensity difference between the last and the first time points was used to compute reaction progress.
Potency means the concentration at half of the fitted maximal effect.

Row | SMILES | Potency | activity change, negative = inhibition
1 | CCCc1nnc(NC(=O)c2cc(OC)cc(OC)c2)s1 | inactive | –
2 | CC1CC[C@@]23CCC4(C)[C@@]5(C)CCC6C(C)(C)C(O)CC[C@@]6(C)C5C=C[C@@]4(OC2=O)C3C1C (stereo partly drawn) | inactive | –
3 | CCOC(=O)N/N=C1/C[C@@H](O)[C@@H](O)[C@@H]2[C@@H]3C(=O)N(CC)C(=O)[C@H]3CC[C@H]12 | – | 7.25% [at 11.4 µM]
4 | Cc1ccc2c(C(=O)CN3CCCC3)c(C)[nH]c2c1 | inactive | –
5 | Cc1c(C)c2c(c(C)c1O)CC[C@@](C)(CN1CCN(c3cc(N4CCCC4)nc(N4CCCC4)n3)CC1)O2 | inactive | –
6 | COc1ccc(OC)c([C@H](O)CNC(=O)CN)c1 | inactive | –
7 | CCCCc1cc(=O)oc2cc(C)cc(OCc3nn[nH]n3)c12 | 31.6 µM (active) | –
8 | COC(=O)c1cn(-c2ccccc2)nc1-c1cccnc1 | inactive | –
9 | CC(C(=O)O)N1C(=O)c2cccc3cccc1c23 (stereo not drawn) | inactive | –
10 | O=C(CSc1nnc2ccccn12)c1ccccc1 | inactive | –
11 | CC(C)CCn1c(CN(C)Cc2ccccc2)nc2c1c(=O)n(C)c(=O)n2C | inactive | –
12 | CC1(C)C(=O)C2(CCCCC2)C(=O)OC1c1cccs1 (stereo not drawn) | inactive | –
13 | O=C(N1CCOCC1)N(Cc1ccccc1)c1ccccn1 | inactive | –
14 | Clc1ccc(CSc2nnc([C@@H]3CCCN3)o2)cc1 | inactive | –
15 | O=c1oc2cc(O)ccc2cc1-c1ccc(F)cc1 | inactive | –
16 | CC(=O)OCC(=O)[C@@]1(O)CCC2C3CCC4=CC(=O)CC[C@@]4(C)[C@]3(F)C(O)C[C@]21C (stereo partly drawn) | inactive | –
17 | CCc1ccc2oc(-c3ccc(N)cc3)nc2c1 | 25.1 µM (active) | –
18 | CCCn1c(-c2ccc(F)cc2)nc2c(NCC3CCCN3CC)nc(C)nc21 (stereo not drawn) | 31.6 µM (active) | –
19 | COC(=O)c1ccccc1NC(=O)Cn1nc(C(F)(F)F)c2c1CCC2 | inactive | –
20 | Cc1occc1C(=O)Nc1nnc(C2CCCCC2)s1 | inactive | –
21 | CC(=O)Nc1ccc(S(=O)(=O)NCCc2ccccc2)cc1 | inactive | –

Row | SMILES | Potency | activity change, negative = inhibition
22 | C=CCn1c(N)c(C(=O)OCC(C)C)c2nc3ccccc3nc21 | 31.6 µM (active) | –
23 | Cc1ccc2cccc(O)c2[n+]1[O-] | inactive | –
24 | Cc1nc2ccc(NC(=O)N3CCC(c4ccccc4)C3)cc2nc1C (stereo not drawn) | 25.1 µM (active) | –
25 | Cc1ccc(NC(=O)CS(=O)CC(=O)N(c2ccccc2)C(C)C(=O)NC2CCCC2)cc1 (stereo not drawn) | inactive | –
26 | O=C(NCc1ccc2c(c1)OCO2)c1ccc2c(c1)C(=O)N(CC1CCCO1)C2=O (stereo not drawn) | inactive | –
27 | C=CCn1c(N)c(S(=O)(=O)c2cccs2)c2nc3ccccc3nc21 | 25.1 µM (active) | –
28 | O=C(NCc1ccccn1)c1cnc2sccn2c1=O | 25.1 µM (active) | –
29 | Cc1cccc(NC(=O)c2ccc3ccccc3n2)n1 | inactive | –
30 | CC(C)(C)NC(=O)NC(=O)COC(=O)Cn1c(C(F)(F)F)nc2ccccc21 | inactive | –
31 | CCOC(=O)c1nnn(-c2nonc2OC)c1-c1ccccc1 | inactive | –
32 | COc1cccc(Nc2ncc3ncc(=O)n(C4CC4)c3n2)c1 | inactive | –
33 | Cc1cc(C)c2[nH]c(=O)c(C(c3nnnn3Cc3ccc4c(c3)OCO4)N3CCCC3)cc2c1 (stereo not drawn) | inactive | –
34 | O=C(CSc1nnc(-c2ccccc2)o1)N1CCOCC1 | inactive | –
35 | COc1ccc2c(=O)cc(-c3ccccc3)oc2c1O | inactive | –
36 | COC(=O)[C@@H]1CC[C@H](C)[C@@H](c2ccc(C)cc2)N1C(=O)c1ccc(/C=N\O[C@@H](C)c2cn([C@H](CO)Cc3ccccc3)nn2)cc1 | – | -0.702% [at 11.4 µM] and -3.31% [at 11.4 µM]
37 | C=CCSc1nc2ccccc2[nH]1 | inactive | –
38 | CC1CCCCC1NC(=O)CSc1nnc(N)s1 (stereo not drawn) | inactive | –
39 | CCOc1ccc(OCC)c(NC(=O)C2CCN(S(=O)(=O)c3c(C)noc3C)CC2)c1 | inactive | –
40 | CC(C)c1ccc2c(c1)c(SC(C)(C)C)c(CC(C)(C)C(=O)O)n2Cc1ccc(Cl)cc1 | 10 µM (active) and 3.98 µM (active) | –
41 | O=C(Nc1nc(-c2ccc3c(c2)OCO3)cs1)c1ccncc1 | inactive | –
42 | CSCCC(Nc1nc2ccccc2s1)C(=O)O (stereo not drawn) | inactive | –

Row | SMILES | Potency | activity change, negative = inhibition
43 | CC(C)(C)n1nnnc1C(c1cccs1)N(Cc1cccnc1)CC1CCCO1 (stereo not drawn) | inactive | –
44 | Cc1c(C(=O)NCCN2CCOCC2)sc2nc(-c3ccc(F)cc3)cn12 | inactive | –
45 | O=C(c1ccco1)N1CCC2(CC1)CCN(c1ncccn1)CC2 | 31.6 µM (active) | –
46 | c1ccc2sc(SCCSc3nc4ccccc4s3)nc2c1 | – | 2.8% [at 11.4 µM]
47 | CCCOC(=O)c1[nH]c2c(c1C)C(=O)CC(c1cc(OC)c(OC)c(OC)c1)C2 (stereo not drawn) | inactive | –
48 | CC(C)NC(=O)N1CC[C@@]2(CCCN(C(=O)c3ccco3)C2)C1 | inactive | –
49 | O=c1cnc2cnc(Nc3ccccc3)nc2n1Cc1ccc(F)cc1 | inactive | –
50 | CC(Cc1ccccc1)C(=O)N(C)Cc1ccccc1 (stereo not drawn) | inactive | –
51 | CCn1c2c(c3ccc(OC)cc31)CCCC2=O | 25.1 µM (active) | –
52 | O=c1c(-c2cccs2)nc2cnc(Oc3ccccc3)nc2n1-c1ccccc1 | 25.1 µM (active) | –
53 | COc1c(C(C)C)oc2cc3oc(=O)ccc3cc12 | inactive | –
54 | CCOC(=O)c1cc2n(c1N)-c1ccccc1C2=O | inactive | –
55 | O=C(O)c1ccc(Cl)c(S(=O)(=O)Nc2ccccc2Cl)c1 | inactive | –
56 | COc1ccc(NC(=O)c2cccc(NC(=O)c3ccco3)c2)c(OC)c1 | inactive | –
57 | Nc1c(C(=O)NCc2ccccc2)nnn1Cc1cccc(Cl)c1 | inactive | –
58 | COC(=O)[C@@H]1CC[C@H](C)[C@@H](c2ccc(C)cc2)N1C(=O)c1ccc(/C=N\OC[C@@H](O)COCc2ccco2)cc1 | – | -1.91% [at 11.4 µM]
59 | O=C(CS(=O)(=O)c1cn(Cc2cccc(F)c2)c2ccccc12)N1CCCCC1 | inactive | –
60 | CCc1c(C)sc(NC(=O)OC)c1C(=O)N1CCOCC1 | inactive | –
61 | CCn1nc(NC(=O)c2ccco2)c2cc3ccc(C)cc3nc21 | 20 µM (active) | –
62 | CCOC(=O)CSc1nnc(CNC(=O)Cc2ccccc2)n1-c1ccccc1OC | inactive | –
63 | Cc1ccc(C(=O)N2CCCCCC2)cc1Br | inactive | –
